Source: PubChem BioAssay (NCATS)
Inconclusive results are not listed. More than one record can exist for a structure, and the calls need not agree. The source made the active and inactive calls. Calls follow the shape of the dose curve; as a rule, active = well fitted cell-killing curve with a large enough effect; inconclusive = small, poorly fitted or top-dose-only effect, or effect the other way; inactive = flat fitted curve, though single readings scatter.

Columns and labels:
Assay in all cases: Primary qHTS to identify gynecologic anti-cancer compounds using libraries of approved drugs and bioactive compounds (AID 1345084); also: nearly all actives have a fitted effect of over 55% in size
C33A = conditions: Gynecologic cancer cell panel viability, ATPlite luminescence, 48 h; series mostly up to 57.5 µM
Outline: (§1)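 48 h compound exposure at 37 C, 5% CO2; five-point qHTS. ATPlite luminescence readout of cell ATP.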

CAOV3 = conditions: Gynecologic cancer cell panel viability, ATPlite luminescence, 48 h; series mostly up to 57.5 µM
Outline: as §1

CASKI = conditions: Gynecologic cancer cell panel viability, ATPlite luminescence, 48 h; series mostly up to 57.5 µM
Outline: as §1

Es-2 = conditions: Gynecologic cancer cell panel viability, ATPlite luminescence, 48 h; series mostly up to 57.5 µM
Outline: as §1

HeLa = conditions: Gynecologic cancer cell panel viability, ATPlite luminescence, 48 h; series mostly up to 57.5 µM
Outline: as §1

Hek293T = conditions: Gynecologic cancer cell panel viability, ATPlite luminescence, 48 h, control line for the selectivity index; series mostly up to 57.5 µM
Outline: as §1

JEG-3 = conditions: Gynecologic cancer cell panel viability, ATPlite luminescence, 48 h; series mostly up to 57.5 µM
Outline: as §1

OV90 = conditions: Gynecologic cancer cell panel viability, ATPlite luminescence, 48 h; series mostly up to 57.5 µM
Outline: as §1

PA-1 = conditions: Gynecologic cancer cell panel viability, ATPlite luminescence, 48 h; series mostly up to 57.5 µM
Outline: as §1

SKOV3 = conditions: Gynecologic cancer cell panel viability, ATPlite luminescence, 48 h; series mostly up to 57.5 µM
Outline: as §1
% is scaled to controls: 0 for no effect and ±100 for the full control effect; potency is read from the fitted curve at half-maximal effect.

CCOC(=O)[C@H](CCc1ccccc1)N[C@@H](C)C(=O)N1C(=O)N(C)C[C@H]1C(=O)O
inactive: Potency (C33A) | Potency (CAOV3) | Potency (CASKI) | Potency (Es-2) | Potency (HeLa) | Potency (Hek293T) | Potency (JEG-3) | Potency (OV90) | Potency (PA-1) | Potency (SKOV3)

CCCCN(CCCC)CC(O)c1cc(Cl)cc2c1-c1ccc(Cl)cc1/C2=C/c1ccc(Cl)cc1 (stereo not given)
inactive: Potency (C33A) | Potency (CAOV3) | Potency (CASKI) | Potency (Es-2) | Potency (HeLa) | Potency (Hek293T) | Potency (JEG-3) | Potency (PA-1)

CC1CC(OC(=O)C(O)c2ccccc2)CC(C)(C)N1C (stereo not given)
inactive: Potency (C33A) | Potency (CAOV3) | Potency (CASKI) | Potency (Es-2) | Potency (HeLa) | Potency (Hek293T) | Potency (JEG-3) | Potency (OV90) | Potency (PA-1) | Potency (SKOV3)

CCOC(CN1CCN(CC(C)C(=O)c2ccccc2)CC1)c1ccccc1 (stereo not given)
inactive: Potency (C33A) | Potency (CAOV3) | Potency (CASKI) | Potency (Es-2) | Potency (HeLa) | Potency (Hek293T) | Potency (JEG-3) | Potency (OV90) | Potency (PA-1) | Potency (SKOV3)

CC(O)CN(CCN(CC(C)O)CC(C)O)CC(C)O (stereo not given)
inactive: Potency (C33A) | Potency (CAOV3) | Potency (CASKI) | Potency (Es-2) | Potency (HeLa) | Potency (Hek293T) | Potency (JEG-3) | Potency (OV90) | Potency (PA-1) | Potency (SKOV3)

O=C1O[C@H]([C@@H](O)CO)C(O)=C1O
inactive: Potency (C33A) | Potency (CAOV3) | Potency (CASKI) | Potency (Es-2) | Potency (HeLa) | Potency (Hek293T) | Potency (JEG-3) | Potency (OV90) | Potency (PA-1) | Potency (SKOV3)

O=C1OC(OC(=O)c2cccnc2Nc2cccc(C(F)(F)F)c2)c2ccccc21 (stereo not given)
inactive: Potency (C33A) | Potency (CAOV3) | Potency (CASKI) | Potency (Es-2) | Potency (HeLa) | Potency (Hek293T) | Potency (JEG-3) | Potency (OV90) | Potency (PA-1) | Potency (SKOV3)

OCc1cc(C(O)CNCCCCCCOCCCCc2ccccc2)ccc1O (stereo not given)
active: Potency (CAOV3) 22.4 µM
inactive: Potency (C33A) | Potency (CASKI) | Potency (Es-2) | Potency (HeLa) | Potency (JEG-3)

CC(C(O)c1ccc(O)cc1)N1CCC(Cc2ccccc2)CC1 (stereo not given)
inactive: Potency (C33A) | Potency (CAOV3) | Potency (CASKI) | Potency (Es-2) | Potency (HeLa) | Potency (Hek293T) | Potency (JEG-3) | Potency (PA-1) | Potency (SKOV3)

Cn1cc[nH]c1=S
inactive: Potency (C33A) | Potency (CAOV3) | Potency (CASKI) | Potency (Es-2) | Potency (HeLa) | Potency (Hek293T) | Potency (JEG-3) | Potency (OV90) | Potency (PA-1) | Potency (SKOV3)

CCC(=O)c1ccc(O)cc1
inactive: Potency (C33A) | Potency (CAOV3) | Potency (CASKI) | Potency (Es-2) | Potency (HeLa) | Potency (Hek293T) | Potency (JEG-3) | Potency (OV90) | Potency (PA-1) | Potency (SKOV3)

CCOc1ccc2ccccc2c1C(=O)N[C@@H]1C(=O)N2[C@@H]1SC(C)(C)[C@@H]2C(=O)O
inactive: Potency (C33A) | Potency (CAOV3) | Potency (CASKI) | Potency (Es-2) | Potency (HeLa) | Potency (Hek293T) | Potency (JEG-3) | Potency (OV90) | Potency (PA-1) | Potency (SKOV3)

Cc1ncc([N+](=O)[O-])n1CC(O)CCl (stereo not given)
inactive: Potency (C33A) | Potency (CAOV3) | Potency (CASKI) | Potency (Es-2) | Potency (HeLa) | Potency (Hek293T) | Potency (JEG-3) | Potency (OV90) | Potency (PA-1) | Potency (SKOV3)

N[C@@H](CSSC[C@H](N)C(=O)O)C(=O)O
inactive: activity change, negative = cytotoxicity (C33A) 7.09% [at 0.462 µM] | activity change, negative = cytotoxicity (CAOV3) -5.94% [at 0.462 µM] | activity change, negative = cytotoxicity (CASKI) 7.1% [at 0.462 µM] | activity change, negative = cytotoxicity (Es-2) -1.97% [at 0.462 µM] | activity change, negative = cytotoxicity (HeLa) 1.97% [at 0.462 µM] | activity change, negative = cytotoxicity (Hek293T) 4.09% [at 0.462 µM] | activity change, negative = cytotoxicity (JEG-3) -2.56% [at 0.462 µM] | activity change, negative = cytotoxicity (OV90) 16.5% [at 0.462 µM] | activity change, negative = cytotoxicity (PA-1) -8.19% [at 0.462 µM] | activity change, negative = cytotoxicity (SKOV3) 0% [at 0.462 µM]

OCC(O)CN1CCN(c2ccccc2)CC1 (stereo not given)
inactive: Potency (C33A) | Potency (CAOV3) | Potency (CASKI) | Potency (Es-2) | Potency (HeLa) | Potency (Hek293T) | Potency (JEG-3) | Potency (OV90) | Potency (PA-1) | Potency (SKOV3)

CN(C)CCN(Cc1ccccc1)c1ccccn1
inactive: Potency (C33A) | Potency (CAOV3) | Potency (CASKI) | Potency (Es-2) | Potency (HeLa) | Potency (JEG-3) | Potency (OV90) | Potency (PA-1) | Potency (SKOV3)

Cc1cc2c(cc1S(N)(=O)=O)S(=O)(=O)CCC2
inactive: Potency (C33A) | Potency (CAOV3) | Potency (CASKI) | Potency (Es-2) | Potency (HeLa) | Potency (Hek293T) | Potency (JEG-3) | Potency (OV90) | Potency (PA-1) | Potency (SKOV3)

NC(=O)N/N=C/c1ccc([N+](=O)[O-])o1
31.6 µM (active) and inactive: Potency (Es-2)
14.1 µM (active) and inactive: Potency (SKOV3)
inactive: Potency (C33A) | Potency (CAOV3) | Potency (CASKI) | Potency (Hek293T) | Potency (OV90) | Potency (PA-1)
active: Potency (HeLa) 31.6 µM

COc1ccc(Cl)cc1C(=O)NCCc1ccc(S(=O)(=O)NC(=O)NC2CCCCC2)cc1
inactive: Potency (C33A) | Potency (CAOV3) | Potency (CASKI) | Potency (Es-2) | Potency (HeLa) | Potency (Hek293T) | Potency (JEG-3) | Potency (OV90) | Potency (PA-1) | Potency (SKOV3)

CC(C)c1c(C(=O)Nc2ccccc2)c(-c2ccccc2)c(-c2ccc(F)cc2)n1CC[C@@H](O)C[C@@H](O)CC(=O)O
inactive: Potency (C33A) | Potency (CAOV3) | Potency (CASKI) | Potency (Es-2) | Potency (HeLa) | Potency (Hek293T) | Potency (JEG-3) | Potency (OV90) | Potency (SKOV3)

CCN(CC)CCOC(=O)C1(C2CCCCC2)CCCCC1
inactive: Potency (C33A) | Potency (CAOV3) | Potency (CASKI) | Potency (Es-2) | Potency (HeLa) | Potency (Hek293T) | Potency (JEG-3) | Potency (OV90) | Potency (PA-1) | Potency (SKOV3)

NC1CCN(c2cccc(Cl)n2)CC1
inactive: Potency (C33A) | Potency (CAOV3) | Potency (CASKI) | Potency (Es-2) | Potency (HeLa) | Potency (Hek293T) | Potency (JEG-3) | Potency (OV90) | Potency (SKOV3)

Nc1ccc(S(=O)(=O)Nc2ccc(Cl)nn2)cc1
inactive: Potency (C33A) | Potency (CAOV3) | Potency (CASKI) | Potency (Es-2) | Potency (HeLa) | Potency (Hek293T) | Potency (JEG-3) | Potency (OV90) | Potency (PA-1) | Potency (SKOV3)

CCC(=O)Nc1ccc(O)cc1
inactive: Potency (C33A) | Potency (CAOV3) | Potency (CASKI) | Potency (Es-2) | Potency (HeLa) | Potency (Hek293T) | Potency (JEG-3) | Potency (OV90) | Potency (PA-1) | Potency (SKOV3)

COc1cc(C)c(Cc2cnc(N)nc2N)cc1OC
inactive: Potency (C33A) | Potency (CAOV3) | Potency (CASKI) | Potency (Es-2) | Potency (HeLa) | Potency (Hek293T) | Potency (JEG-3) | Potency (OV90) | Potency (PA-1) | Potency (SKOV3)

Nc1ncnc2c1ncn2[C@@H]1O[C@H](CO)[C@@H](O)[C@H]1O
inactive: Potency (C33A) | Potency (CAOV3) | Potency (CASKI) | Potency (Es-2) | Potency (HeLa) | Potency (Hek293T) | Potency (JEG-3) | Potency (OV90) | Potency (PA-1) | Potency (SKOV3)

C[C@]12C[C@H](O)[C@H]3[C@@H](CCC4=CC(=O)CC[C@@]43C)[C@@H]1CC[C@@H]2C(=O)CO
active: Potency (HeLa) 20 µM
inactive: Potency (C33A) | Potency (CAOV3) | Potency (CASKI) | Potency (Es-2) | Potency (Hek293T) | Potency (JEG-3) | Potency (OV90) | Potency (PA-1) | Potency (SKOV3)

CN1CCCCC1CCN1c2ccccc2Sc2ccc(S(C)=O)cc21 (stereo not given)
inactive: Potency (C33A) | Potency (CAOV3) | Potency (CASKI) | Potency (Es-2) | Potency (HeLa) | Potency (Hek293T) | Potency (JEG-3) | Potency (OV90) | Potency (PA-1) | Potency (SKOV3)

CCCCC(CC)COC(=O)c1ccccc1O (stereo not given)
inactive: Potency (C33A) | Potency (CAOV3) | Potency (CASKI) | Potency (Es-2) | Potency (HeLa) | Potency (Hek293T) | Potency (JEG-3) | Potency (OV90) | Potency (PA-1) | Potency (SKOV3)

C/C(=C(\CCOP(=O)(O)O)SC(=O)c1ccccc1)N(C=O)Cc1cnc(C)nc1N
inactive: activity change, negative = cytotoxicity (C33A) 4.02% [at 6.55 µM] | activity change, negative = cytotoxicity (CAOV3) -0.0932% [at 6.55 µM] | activity change, negative = cytotoxicity (CASKI) 2.61% [at 6.55 µM] | activity change, negative = cytotoxicity (Es-2) -4.63% [at 6.55 µM] | activity change, negative = cytotoxicity (HeLa) 3.42% [at 6.55 µM] | activity change, negative = cytotoxicity (Hek293T) -6.19% [at 6.55 µM] | activity change, negative = cytotoxicity (JEG-3) -14.5% [at 6.55 µM] | activity change, negative = cytotoxicity (PA-1) 12.8% [at 6.55 µM] | activity change, negative = cytotoxicity (SKOV3) 16.3% [at 6.55 µM]

COc1ccc2[nH]c(S(=O)Cc3ncc(C)c(OC)c3C)nc2n1 (stereo not given)
inactive: Potency (C33A) | Potency (CAOV3) | Potency (CASKI) | Potency (Es-2) | Potency (HeLa) | Potency (Hek293T) | Potency (JEG-3) | Potency (OV90) | Potency (PA-1) | Potency (SKOV3)

Cc1c(Cl)cccc1Nc1ccccc1C(=O)O
inactive: Potency (C33A) | Potency (CAOV3) | Potency (CASKI) | Potency (Es-2) | Potency (HeLa) | Potency (Hek293T) | Potency (JEG-3) | Potency (OV90) | Potency (PA-1) | Potency (SKOV3)

Cc1ccc2nc(N)[nH]c(=O)c2c1Sc1ccncc1
inactive: Potency (C33A) | Potency (CAOV3) | Potency (Es-2) | Potency (Hek293T) | Potency (OV90) | Potency (PA-1) | Potency (SKOV3)
active: Potency (JEG-3) 6.31 µM

C[C@@H]1CN(c2c(F)c(F)c3c(=O)c(C(=O)O)cn(C4CC4)c3c2F)C[C@H](C)N1
inactive: Potency (C33A) | Potency (CASKI) | Potency (Es-2) | Potency (HeLa) | Potency (Hek293T) | Potency (JEG-3) | Potency (OV90) | Potency (PA-1) | Potency (SKOV3)
